# Target: RNF113A
# Test: pooled miR-30 sensor sort-seq; sequence = guide strand
# Settings: shRNA
# Also: reference of the scale not given here.
row,Sequence,sensor-assay potency score (higher = more potent)
1,TACTGCTGCCGCTTTCTCCGGG,-0.242
2,ATAGATCTTGTCATCCTCCTTG,0.536
3,TTTTCCTCTTCCTCTTCGCTGC,-0.23
4,TAGTTTAGCAATCAATTCTTTC,-0.827
5,TAGCTCGATGCTTCTCTAGTTT,-0.684
6,TAGATCTTGTCATCCTCCTTGC,0.184
7,TTCGCTGCTCAAGTCGCCGTAA,-0.391
8,TTAGCAATCAATTCTTTCGCTG,0.0148
9,TTTACCACTGTCACGGGTCTTC,-0.541
10,TTCGTCGCTACTGCTGCCGCTT,-0.608
11,TAGCAATCAATTCTTTCGCTGG,0.133
12,TTTTCCGGTCGAACCACAGTGC,-0.536

# Target: RNF122
# Test: as above
# Settings: shRNA
row,Sequence,sensor-assay potency score (higher = more potent)
1,TAACTTCTTGGCATCACCTTTA,-0.252
2,AAGTCTTCCAGACAGACTGCGC,-0.854
3,TTGCTGATAAAATAGCAGCAGA,-0.908
4,TTTCACCAGACACTTGCGGTGA,-0.949
5,ATAATTGTAACTTCTTGGCATC,-0.737
6,TATCCGTATCGCTCACTCTGTG,-0.565
7,TAGAATCCCAATGTTCTGCGTG,0.594
8,TATATCCGTATCGCTCACTCTG,-0.842
